Consider 35 compounds from PubChem BioAssay.

The assay relates to Plasmodium falciparum Sir2 (PF13_0152, Sir2A). Nature of the assay: Plasmodium falciparum Sir2A binding compounds – biochemical, small-molecule microarray, 635 nm fluorescence, primary screen (AID 1098).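 Further: score merges spot fluorescence intensity with its signal-to-noise ratio.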 The following applies: fluorescence 635 nm, higher = more signal.
`COc1ccc([Si](C)(C)[C@@H]2[C@@H](CC(=O)N3CCC[C@H]3CO)O[C@]3(C(=O)N(C)c4c(Br)cc(C)cc43)[C@H]2C)cc1` had a composite z-score of 0.717.

Regarding `CN(C)CCCCCCNC(=O)[C@H]1C[C@H]2C(=O)N[C@@H](CCCCN)C(=O)N2[C@H]1c1ccc(O)cc1`, the composite z-score was 2.14.

`COCC(=C=CC[C@H](O)c1ccc(OCCO)cc1)C[C@H](O)c1cc(Cl)cc(Cl)c1O` registered a composite z-score of 0.654.

Consider `COc1cc(C(O)C2C=CC3C(=O)N(c4ccccc4)C(=O)C3N2Nc2ccc(C#N)cc2)cc(OC)c1OC` (stereo not given), for which the composite z-score came out at 1.4.

In turn, `N#Cc1ccc(NN2C(C(O)c3ccc([N+](=O)[O-])cc3)C=CC3C(=O)N(c4ccccc4)C(=O)C32)cc1` (stereo not given) showed a composite z-score of 1.29.

For the compound `CC(=O)NCCCC[C@@H]1NC(=O)[C@@H]2C[C@H](C(=O)NCCCCCCNC(=O)CS)[C@H](c3ccc(O)cc3)N2C1=O`, the composite z-score was determined as 1.18.

Take `CCOC(=O)C[C@H]1[C@H](OC(=O)Cc2ccc3c(c2)OCO3)[C@@H](NC(=O)c2ccc(-c3ccccc3)cc2)c2cc(OCCCO)ccc2N1C(=O)c1ccccc1`: the composite z-score was 0.377.

`O=C1O[C@@H](c2ccccc2)[C@@H](c2ccccc2)N2[C@@H](c3ccccc3OCCO)[C@]3(C(=O)Nc4ccc(C#CC5(O)CCCCCC5)cc43)[C@@H](C(=O)Nc3nc4ccccc4s3)[C@H]12` had a composite z-score of 1.04.

`Cc1ccccc1C(O)C1C=CC2C(=O)N(C)C(=O)C2N1N1CCCCC1` (stereo not given) came in with a composite z-score of 1.29.

With `COCCOC(=O)N1C(=O)[C@@]2(c3ccccc31)[C@H](C(=O)Nc1nc3ccccc3s1)[C@H]1C(=O)O[C@H](c3ccccc3)[C@H](c3ccccc3)N1[C@@H]2c1ccc(OCCO)cc1`, the composite z-score stood at 1.11.

As for `CC(C)C[C@@H]1NC(=O)[C@H]2C[C@@H](C(=O)NCCCCCNC(=O)CS)[C@@H](c3cccc(OCCO)c3)N2C1=O`, the composite z-score stood at 1.52.

Consider `COc1ccc(C#Cc2ccc3c(c2)[C@]2(C(=O)N3)[C@H](c3ccc(O)cc3)N3[C@H](c4ccccc4)[C@H](c4ccccc4)OC(=O)[C@H]3[C@@H]2C(=O)NC[C@H](O)c2ccccc2)cc1`, for which the composite z-score amounted to 1.14.

Compound `O=C1OCC=C[C@H]2OC34C=CCN(c5ccc(Cl)cc5)C(=O)[C@H]3N(CCCCCCO)C(=O)[C@@H]4[C@@H]12` (stereo not given in full) returned a composite z-score of 2.08.

As for `C=CCOC(=O)[C@H]1[C@@H]2C(=O)O[C@@H](c3ccccc3)[C@@H](c3ccccc3)N2[C@@H](c2ccc(OCCOC(=O)[C@@H]3C[C@@H]4C(=O)N5CCC[C@H]5C(=O)N4[C@@H]3c3ccc(O)cc3)cc2)[C@]12C(=O)Nc1ccccc12`, the composite z-score amounted to 1.53.

`CCCC[C@H]1OB(O)C[C@H]2C1=C(C)C[C@H]1C(=O)N(Cc3ccccc3)C(=O)[C@H]12` showed a composite z-score of 0.148.

Turning to `CCCC[C@@H]1C[C@H]1[C@@H](NC(=O)c1ccc(-c2ccccc2)cc1)c1ccc(-c2ccccc2)cc1`, the composite z-score is -0.508.

`COCC(=C=CC[C@@H](O)c1ccc(CO)o1)CCO` returned a composite z-score of 0.772.

`Cc1ccc(S[C@]2(C(=O)NCc3ccccc3)CC(=O)N(Cc3ccccc3Cl)[C@@H]2c2ccc(CO)cc2I)cc1` had a composite z-score of 0.49.

Consider `CC=CC(O)C1C=CC2C(=O)N(c3ccccc3)C(=O)C2N1Nc1ccc(C(C)C)cc1` (stereo not given), for which the composite z-score was determined as 0.534.

`COCCOC(=O)N1C(=O)[C@@]2(c3ccccc31)[C@H](C(=O)NC[C@H](O)c1ccccc1)[C@H]1C(=O)O[C@H](c3ccccc3)[C@H](c3ccccc3)N1[C@@H]2c1ccc(OCCO)cc1`: the composite z-score turned out to be 1.38.

`[N-]=[N+]=NCc1ccccc1C[C@@]1(C(=O)NCC(O)CO)N=C(c2ccc(OCCCO)cc2)O[C@@H]1c1ccccc1CN=[N+]=[N-]` (stereo not given in full): the composite z-score is 1.71.

For `COc1ccc(C#Cc2ccc3c(c2)[C@]2(C(=O)N3)[C@H](C(=O)NC[C@H](O)c3ccccc3)[C@H]3C(=O)O[C@H](c4ccccc4)[C@H](c4ccccc4)N3[C@@H]2c2ccccc2OCCO)cc1`, the composite z-score turned out to be 1.74.

Take `COC(=O)[C@@]1(Cc2ccccc2)[C@H]2c3cc(C(=O)N(C)C)n(Cc4cc(C)n(C)n4)c3C[C@H]2CN1C(=O)c1ccccc1`: the composite z-score is 1.32.

Take `C#CCN(C(/C=C/c1ccccc1)CO)C(C(=O)O)c1ccccc1` (stereo not given): the composite z-score is -0.211.

As for `COc1ccc([Si](C)(C)[C@@H]2[C@@H](CCn3cc([C@H](O)c4ccccc4)nn3)O[C@]3(C(=O)N(Cc4cccc(N5CCOC5=O)c4)c4ccccc43)[C@H]2C)cc1`, the composite z-score was -1.35.

Turning to `Cc1ccc(S[C@]2(C(=O)O)CC(=O)N(C3Cc4ccccc4C3)[C@@H]2c2ccc(CO)cc2I)cc1`, the composite z-score came to 0.787.

The compound `CCOC(=O)C[C@H]1[C@H](OC(=O)c2ccc(-c3ccccc3)cc2)[C@@H](NC(=O)Cc2ccc(OC)cc2)c2cc(OCCCO)ccc2N1C(=O)c1ccc2ccccc2n1` yielded a composite z-score of 0.042.

With `COc1ccc([Si](C)(C)[C@@H]2[C@@H](CC(=O)N(CCO)Cc3ccccc3)O[C@]3(C(=O)N(C)c4ccccc43)[C@H]2C)cc1`, the composite z-score is 1.24.

Consider `O=c1cccc(C=Cc2ccccc2)o1`, for which the composite z-score is -1.32.

`O=C1OCC=C[C@H]2OC34C=CCN(c5ccc6ccccc6c5)C(=O)[C@H]3N(CCCO)C(=O)[C@@H]4[C@@H]12` (stereo not given in full) registered a composite z-score of 1.17.

Regarding `COCCOC(=O)N1C(=O)[C@@]2(c3cc(C#CC4=CCCCC4)ccc31)[C@H](C(=O)N1CCc3cc(OC)c(OC)cc3C1)[C@H]1C(=O)O[C@H](c3ccccc3)[C@H](c3ccccc3)N1[C@@H]2c1ccccc1OCCO`, the composite z-score amounted to 0.763.

With `COCCOC(=O)N1C(=O)[C@@]2(c3cc(C#CCC(C(=O)OC)C(=O)OC)ccc31)[C@H](c1ccccc1OCCO)N1[C@H](c3ccccc3)[C@H](c3ccccc3)OC(=O)[C@H]1[C@@H]2C(N)=O`, the composite z-score is 1.38.

As for `CC(C)OC(=O)CC(=O)CC(O)c1ccc(C#N)cc1` (stereo not given), the composite z-score is -0.165.

`COC(=O)[C@@]1(Cc2ccc(OC)cc2)[C@H]2c3cc(C(=O)N(C)C)n(Cc4c(OC)[nH]cc(C)c4=O)c3C[C@H]2CN1C(=O)c1ccccc1` returned a composite z-score of 1.04.

Regarding `O=C1C[C@@](C(=O)NC2CC2)(c2ccc([N+](=O)[O-])cc2)[C@@H](c2ccc(CO)cc2)N1CC12CC3CC(CC(C3)C1)C2`, the composite z-score was 1.3.
